Experiment [1] can be described thus: P-glycoprotein substrates identified in KB-3-1 adenocarcinoma cell line, qHTS therapeutic library screen (AID 1346986). Also: nearly all actives have a fitted effect of over 60% in size.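 Also: potency is for cytotoxicity meaning loss of cell viability.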 Conditions: KB-3-1 parental cells viability, CellTiter-Glo, 72 h; series mostly up to 44.5 µM. Put shortly: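 KB-3-1 parental cells and P-gp-overexpressing KB-8-5-11 (colchicine omitted during assay) plated at 500 cells/well, dosed in dose-response, incubated 72 h at 37 degree C. CellTiter-Glo luminescence read; KB-8-5-11 also tested with tariquidar.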
(In general: qHTS replaces the single test concentration by a dilution series.)

Experiment [2] is described as follows: P-glycoprotein substrates identified in KB-8-5-11 adenocarcinoma cell line, qHTS therapeutic library screen (AID 1346987). Also: nearly all actives have a fitted effect of over 65% in size. As to activity change, negative = cytotoxicity: % is scaled to controls: 0 for no effect and ±100 for the full control effect. Conditions: KB-8-5-11 (P-gp overexpressing) viability, CellTiter-Glo, 72 h; series mostly up to 44.5 µM. The method, boiled down: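 P-gp-mediated resistance screen: KB-8-5-11 cells treated 72 h with compounds in dose-response. CellTiter-Glo viability.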

These results are taken from PubChem BioAssay (NCATS).

Values joined by “and” are separate entries in the source; they are usually repeats but may differ in a detail not shown here. Equal values may be shown once. Results filed as inconclusive are left out. Unmarked numbers belong to inactive results. Active and inactive are the calls of the source. Calls follow the shape of the dose curve; as a rule, active = well fitted curve in the direction sought with a large enough effect; inconclusive = small, poorly fitted or top-dose-only effect, or another doubt; inactive = no such curve, though single readings can be large; an effect the other way counts as inactive or inconclusive. *1 amine or outer side, *2 acyl side, *3 side chain or, on linkers, in order; H or OH if unused. Where a SMILES comes first, the peptide text is derived from it. [ ]: non-standard residue; d: D form. X4 = CC(C)=CCc1cc(C(O)C(N[*:1])C(=O)[*:2])ccc1O
Potency is read from the fitted curve at half-maximal effect.

As for `CC(O)CO[C@@H]1O[C@H](CO)[C@@H](O)[C@H](O)[C@H]1O` (some centres not stated), the Potency entry in experiment [1] and in experiment [2] was “inactive” in each case.
Take `CC1=CCC(C(C)(C)O[C@@H]2O[C@H](CO[C@@H]3O[C@@H](C)[C@H](O)[C@@H](O)[C@H]3O)[C@@H](O)[C@H](O)[C@H]2O)CC1` (some centres not stated): the Potency entry in experiment [1] and in experiment [2] was “inactive” each time.
As to `CCC(C)/C=C(C)/C=C/c1cc2c(cn1)C(=O)C(C)(OC(C)=O)C(O)=C2Cl` (configuration not stated), the Potency entry in experiment [1] and in experiment [2] was “inactive” in each case.
For the compound `Nc1ccc(/C=C/C(=O)NCc2cc3cc(-c4ccc(C(=O)N5CCC(F)(F)CC5)cc4)cc(-c4ccc(F)cc4)c3o2)cn1`, the Potency is 517 nM (active) in experiment [1]; 5.17 µM (active) and 5.8 µM (active) in experiment [2].
For `C=C1CC[C@@H]2[C@](C)(CO[C@@H]3O[C@H](CO)[C@@H](O)[C@H](O)[C@H]3O)[C@H](O)CC[C@@]2(C)[C@@H]1C/C=C1/C(=O)OC[C@H]1O`, the Potency result in experiment [1] and in experiment [2] was “inactive” each time.
On to `CC1(C)CCCC2(C)C1C(O)C=C(CO)C2(O)CO` (configuration not stated), for which the Potency result in experiment [1] and in experiment [2] was “inactive” throughout.
Take `COC(=O)C1=CO[C@@H](O[C@@H]2O[C@H](CO)[C@@H](O)[C@H](O)[C@H]2O)[C@@H]2C(COC(C)=O)=C[C@H](O)[C@H]12`: the Potency entry in experiment [1] and in experiment [2] was “inactive” each time.
Consider `CC(C)C[C@H](CC(=O)NO)C(=O)N[C@H](C(=O)N[C@@H](C)C(=O)NCCN)C(C)(C)C`, for which the outcome in experiment [1] was “inactive [at 9.29 µM]”. The activity change, negative = cytotoxicity in experiment [2] was 2.84% [at 9.29 µM].
`CC1OC(O[C@H]2CC[C@@]3(C)C(CC[C@]4(C)C3CC=C3C5CC(C)(C)CC[C@]5(C(=O)OC5OC(CO)C(OC6OC(COC7OCC(O)C(O)C7O)C(O)C(O)C6O)C(O)C5O)CC[C@]34C)C2(C)C)C(O)C(O)C1OC1OCC(OC2OCC(O)C(O)C2O)C(O)C1O` (some centres not stated): the outcome in experiment [1] and in experiment [2] was “inactive [at 9.29 µM]” in each case.
Consider `C=C1CC2C(C)(CCC(=O)O)C(C(C)(C)O)CCC2(C)C2C(=O)OC(C)(C(=O)OC)C(=O)C12C` (configuration not stated), for which the Potency result in experiment [1] and in experiment [2] was “inactive” in each case.
As for `CC(=O)OC1/C(C)=C/C(=O)C(OC(C)=O)C(C)(C)/C=C/C(C)C(=O)C2(OC(C)=O)CC(C)C(OC(=O)c3ccccc3)C12` (configuration not stated), the Potency result in experiment [1] and in experiment [2] was “inactive” each time.
On to `CCCCNc1ncc2c(-c3ccc(F)cc3)nn(CC3CCC(N)CC3)c2n1` (configuration not stated), for which the Potency in experiment [1] was 2000 nM (active); in experiment [2], 1780 nM (active).
For the compound `C=C[C@H]1C(O[C@@H]2O[C@H](CO)[C@@H](O)[C@H](O)[C@H]2O)OC=C2C(=O)N3CCc4c([nH]c5ccccc45)C3CC21` (some centres not stated), the Potency entry in experiment [1] and in experiment [2] was “inactive” throughout.
In the case of `CC1(C)CC[C@]2(C(=O)O)CC[C@]3(C)C(=CCC4[C@@]5(C)C[C@@H](O)[C@H](O)C(C)(C)C5CC[C@]43C)C2C1` (some centres not stated), the Potency entry in experiment [1] and in experiment [2] was “inactive” throughout.
For the compound `C[C@H](NC(c1cccc2[nH]c(=O)c(=O)[nH]c12)P(=O)(O)O)c1ccc(Br)cc1` (some centres not stated), the Potency entry in experiment [1] and in experiment [2] was “inactive” throughout.
For the compound `C=C1C[C@]23C[C@H]1CC[C@H]2[C@@]1(C)CCC[C@@]2(C)C(=O)O[C@@H]([C@@H]3O)[C@@H]12`, the Potency result in experiment [1] and in experiment [2] was “inactive” in each case.
On to `CC(=O)OC/C=C(\C)C(CC1C(C)=C(OC(C)=O)C(=O)C2C(C)(C)C(O)CCC12C)OC(C)=O` (configuration not stated), for which the Potency entry in experiment [1] and in experiment [2] was “inactive” each time.
For `CC(C)=C/C=C\[C@H](C)[C@H]1CC[C@]2(C)C[C@@H]3C(C)=CC(=O)C3/C(CO)=C\C[C@@H]12` (some centres not stated), the Potency result in experiment [1] and in experiment [2] was “inactive” throughout.
With `CCNC(=O)Nc1ccc(-c2nc3c(c(N4CCOC[C@@H]4C)n2)CCN(c2ncccn2)C3)cc1`, the values for the Potency in experiment [1] and in experiment [2] were 58 nM (active) and 259 nM (active), respectively.
The corresponding values for `CC(=O)O[C@@H]1[C@@H](OC(=O)/C=C/c2ccccc2)[C@@H](OC(C)=O)[C@H](O[C@H]2[C@@H]3C=CO[C@@H](O[C@@H]4O[C@H](CO)[C@@H](O)[C@H](O)[C@H]4O)[C@@H]3[C@@]3(CO)O[C@@H]23)O[C@H]1C` are “inactive” and “inactive”.
The matching figures for `COc1ccc(CN2C(=O)C(=O)c3cc(S(=O)(=O)N4CCC[C@H]4COc4cccnc4)ccc32)cc1`: “inactive” and “inactive”.
The corresponding values for `Cc1c(CN2CCN(C(=O)C(C)O)CC2)sc2c(N3CCOCC3)nc(-c3cnc(N)nc3)nc12` (configuration not stated) are 259 nM (active) and 820 nM (active).
Take `O=C(O)[C@H](Cc1ccc(Nc2nccc3ccncc23)cc1)NC1=C(Br)C(=O)C12CCCCC2`: the Potency result in experiment [1] and in experiment [2] was “inactive” each time.
For `CCCOc1ccc(-c2nc(OC)c3ccccc3n2)cc1`, the Potency entry in experiment [1] and in experiment [2] was “inactive” each time.
Consider `C=CC1C(OC2OC(CO)C(O)C(O)C2O)OC=C(C(=O)OC)C1CC(=O)OCC1C(C)C(O)CC1C(CO)COC(=O)CC1C(C(=O)O)=COC(OC2OC(CO)C(O)C(O)C2O)/C1=C\C` (configuration not stated), for which the outcome in experiment [1] was “inactive [at 9.29 µM]”. Besides, the activity change, negative = cytotoxicity in experiment [2] is -0.744% [at 9.29 µM].
With `CC(C)S(=O)(=O)N[C@H]1CCOC[C@@H]1c1ccc(-c2ccc(C#N)s2)cc1`, the Potency entry in experiment [1] and in experiment [2] was “inactive” in each case.
Consider `CC1(C)CC[C@]2(C(=O)O[C@@H]3O[C@H](CO)[C@@H](O)[C@H](O)[C@H]3O)CC[C@]3(C)C(=CCC4[C@@]5(C)C[C@@H](O)[C@H](O)C(C)(C)C5CC[C@]43C)C2[C@@H]1O` (some centres not stated), for which the Potency result in experiment [1] and in experiment [2] was “inactive” throughout.
Consider `COc1cc(N2CCOCC2)ccc1Nc1ncc(Cl)c(Nc2ccccc2NS(C)(=O)=O)n1`, for which the Potency in experiment [1] was 2060 nM (active); in experiment [2] it was 1640 nM (active).
The matching figures for `COc1cc(O)c2c(c1)C1=CC(O)C(O)CC1(C)OC2=O` (configuration not stated): “inactive” and “inactive”.
The matching figures for `CCOc1ccc(NC(=S)N2CCC(C(O)(c3ccccc3)c3ccccc3)CC2)cc1`: “inactive” and “inactive”.
The matching figures for `Cc1c2cc(c(C(=O)O)c1C)OC1OC(C(O)C(O)C1O)C(O)C(O)C1OC(O2)C(O)C(O)C1O` (configuration not stated): “inactive” and “inactive”.
Take `CC(C)=CCC(O)/C(C)=C/CO[C@@H]1O[C@H](CO)[C@@H](O)[C@H](O)[C@H]1O` (some centres not stated): the Potency result in experiment [1] and in experiment [2] was “inactive” in each case.
On to `C[C@H](Nc1ncnc2nc[nH]c12)c1cc2ccc(F)cc2nc1-c1ccccn1`, for which the Potency entry in experiment [1] and in experiment [2] was “inactive” each time.
Turning to `CC(C)=CCC/C(C)=C/CO[C@@H]1O[C@H](CO)[C@@H](O)[C@H](O)[C@H]1O`, the Potency entry in experiment [1] and in experiment [2] was “inactive” each time.
Regarding `CC1OC(OC2C(C)OC(OC3C(OC(=O)C45CCC(C)(C)CC4C4=CCC6C7(C)CCC(OC8OC(C(=O)O)C(O)C(O)C8OC8OC(CO)C(O)C(OC9OC(C)C(O)C(O)C9O)C8O)C(C)(CO)C7CCC6(C)C4(C)CC5)OC(CO)C(O)C3O)C(O)C2O)C(O)C(O)C1O` (configuration not stated), the outcome in experiment [1] is “inactive [at 9.29 µM]”. Moreover, the activity change, negative = cytotoxicity in experiment [2] is 1.71% [at 9.29 µM].
For the compound `CC1(C)C=CN2C(=O)C3=CCCN3C(=O)[C@@H]2C[C@@]12Nc1ccccc1C2=O`, the Potency result in experiment [1] and in experiment [2] was “inactive” throughout.
Turning to `Cn1c(=O)n(-c2ccc(C(C)(C)C#N)cc2)c2c3cc(C#Cc4cccnc4)ccc3ncc21`, the Potency in experiment [1] was 126 nM (active); in experiment [2], 89.3 nM (active).
For `CC1OC(OC2C(O)C(OC3CCC4(C)C(CCC5(C)C4CC=C4C6CC(C)(COC7OC(CO)C(O)C(O)C7O)CC(O)C6(C)CCC45C)C3(C)C)OC(C(=O)O)C2O)C(O)C(O)C1OC1OCC(O)C(O)C1O` (configuration not stated), the outcome in experiment [1] was “inactive [at 9.29 µM]”. Besides, in experiment [2], the activity change, negative = cytotoxicity is 1.43% [at 9.29 µM].
Take `CN(C)CC1CCOC1(c1ccccc1)c1ccccc1` (configuration not stated): the Potency result in experiment [2] was “inactive”.
The same measure, in the same setting: the same measure for `CC1(C)CCC(C)(C)c2cc(C3(c4ccc(C(=O)O)cc4)OCCO3)ccc21`: “inactive”; for `O=C(O)COCCN1CCN([C@H](c2ccccc2)c2ccc(Cl)cc2)CC1`: “inactive”.
On the same count and under the same terms, the same measure for `O=C(O)c1ccc(CN2CCC(CN[C@@H]3C[C@H]3c3ccccc3)CC2)cc1`: “inactive”.
For the compound `CC(C)=CCc1cc(C(O)C2NC(=O)CNC(=O)C(Cc3c[nH]c4ccccc34)NC(=O)C3CCCN3C(=O)CNC(=O)C(C(C)C)NC(=O)CNC2=O)ccc1O` (configuration not stated) (cyclo(G[X4]GVGPW); configuration not given here), in experiment [2], the activity change, negative = cytotoxicity was -0.495% [at 9.29 µM].
In the case of `O=C(OC[C@H]1O[C@H](O[C@]2(CO)O[C@H](CO)[C@@H](O)[C@@H]2O)[C@H](O)[C@@H](O)[C@@H]1O)c1ccccc1`, the Potency result in experiment [2] was “inactive”.
